PglD DTNB = inhibitors of Campylobacter jejuni PglD acetyltransferase; 0.098% of 360,000 active; purified PglD enzyme, DTNB colorimetric CoA detection; AID 602405; inhibition, % at 12.5 µM; in the data active means inhibition above about 16%, passing the limit was not always enough
ARNT TACC3 PPI = ARNT/TACC3 interaction disruption | Q9Y6A5 | AlphaScreen His-ARNT PAS-B/GST-TACC3 binding, luminescence; TACC3 fragment carries E629A point mutation | inhibition, % at 9.99 µM | 0.66% of 390,000 active;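 active means mean inhibition of replicates at least 50% and at least half of replicates each reaching 50%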;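 further: 0% = complete ARNT plus TACC3 wells and 100% = ARNT alone without TACC3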
CFTR F508del cor = CFTR F508del correction in bronchial cells; CFBE cells, YFP halide quenching; stimulated with forskolin plus potentiator P3; % fluorescence drop versus neutral controls; activity (quench increase), % at 7.58 µM; 0.36% of 350,000 active; AID 720511;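 active means mean added fluorescence quench of at least 8% versus neutral control, with both replicates also reaching 8%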;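 further: cells transiently co-express mutant CFTR-F508del with the halide-sensitive YFP; corrector assay measuring rescue of mutant channel to the surface after 24 h compound exposure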
C2C12 statin = suppressors of simvastatin-induced myotoxicity in C2C12 myotubes | ATP luminescence, 48 h; scaled: DMSO 0, geranylgeraniol control 100 | rescue of ATP level, % at 7.49 µM | 0.78% of 330,000 active | AID 602340;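 active means mean ATP rescue above about 67%, or every replicate alone reaching that limit, limit read from the data, passing the limit was not always enough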;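 further: myotubes were challenged with 10 µM simvastatin during compound exposure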
An asterisk follows results filed as active; · = not tested or not shown. In the library only some 1.4% were active in any assay of this set; here they are far more common.

SMILES	PglD DTNB	ARNT TACC3 PPI	CFTR F508del cor	C2C12 statin
Cc1c(N/N=C(\C#N)C(=O)c2ccc(Cl)cc2)c(=O)n(-c2ccccc2)n1C	·	60*	·	·
CCc1ccc(S(=O)(=O)/N=C2\C=C(Nc3cccc(C(=O)O)c3)C(=O)c3ccccc32)cc1	0	69*	1	-313
CCOC(=O)c1ccccc1NS(=O)(=O)c1ccc(C)cc1	2	-4	·	·
C[C@@H]1CN([C@@H](C)CO)C(=O)c2cc(NC(=O)Nc3ccccc3)ccc2O[C@H]1CN(C)Cc1ccc(C(=O)O)cc1	3	-5	-2	-25
CN1CCN(C(=O)/C=C/c2ccc(Cl)cc2)CC1	1	-16	0	110*
COc1ccc(S(=O)(=O)N(C)C[C@@H]2OCCCC[C@H](C)Oc3ccc(NC(=O)c4ccncc4)cc3C(=O)N([C@H](C)CO)C[C@H]2C)cc1	-2	1	1	·
CNC(=O)c1ccsc1NC(=O)c1ccc(S(=O)(=O)N2CCCc3ccccc32)cc1	-3	0	1	76*
O=C(CCN1CCN(C(c2ccccc2)c2ccccc2)CC1)N/N=C/c1ccc(O)cc1	·	-9	·	·
Cc1ccc2nc(SCC(=O)N(CC(C)C)c3c(N)n(CC(C)C)c(=O)[nH]c3=O)[nH]c2c1	2	1	·	101*
CCC(=O)Nc1cc(C(F)(F)F)ccc1N1CCOCC1	-4	-5	·	-7
Cn1c(=O)c([N+](=O)[O-])c(NCc2ccccc2)c2ccccc21	-2	-65	·	122*
Oc1ccc(-c2csc(Nc3ccc4c(c3)OCO4)n2)c(O)c1	-2	6	-4	132*
CC(=O)Nc1nnc(S(N)(=O)=O)s1	0	-5	-1	2
Cc1ccc(S(=O)(=O)Nc2ccc3c(c2)CC(=O)N([C@@H](C)CO)C[C@@H](C)[C@H](CN(C)S(=O)(=O)c2ccc(C)cc2)O3)cc1	-1	-3	-2	95*
Cc1cccc(NC(=O)C2CCCN(S(=O)(=O)c3cccc4nsnc34)C2)n1 (configuration not stated)	-6	1	·	108*
Cc1nnc(N/N=C/c2ccccc2F)n1N	2	2	-1	-2
Cc1cc(C(=O)Nc2cccc3c2O[C@@H](CN(C)C(=O)Nc2c(C)noc2C)[C@H](C)CN([C@@H](C)CO)C3=O)n(C)n1	0	-6	-1	-19
CCOC(=O)N1CCN(C(=O)C2CCC(=O)N(CCCN3CCCC3=O)C2)CC1 (configuration not stated)	-9	2	8.5*	4
COc1ccc(S(=O)(=O)N2CCOCC2)cc1NC(=O)CSc1ccccc1	-5	2	4	3
O=C1C(Nc2ccccc2)=CC(c2ccc(O)cc2)N1c1ccccc1 (configuration not stated)	·	67*	4	32
Cc1nnc(SCC(=O)NNC(=O)CC#N)[nH]c1=O	·	48*	·	·
CCCNC(=O)C[C@H]1CC[C@@H]2[C@H](COc3ccc(NS(=O)(=O)c4ccccc4C)cc3C(=O)N2C)O1	4	-5	1	-3
CC(C)NC(=O)N1[C@@H]2CN(C(=O)c3ccccc3F)c3ccccc3[C@@H]2[C@@H]1CO	1	-8	0	-4
CCc1sc(NC(=O)COC)nc1-c1ccccc1	-9	·	·	12
O=C(c1ccccn1)N1CC[C@H]2[C@H](CO)Nc3ccc(-c4ccc(F)cc4)cc3[C@H]21	-4	11	2	15
SMILES	PglD DTNB	ARNT TACC3 PPI	CFTR F508del cor	C2C12 statin
Cc1ccc(NC(=O)c2ccccc2N(C)S(C)(=O)=O)cc1C	-1	3	·	106*
COC(=O)C1=CN(c2ccc(OC)cc2)C(N)=C(C#N)C1c1ccccc1F (configuration not stated)	·	·	-3	·
N#Cc1c2n(c3c(=O)n(Cc4ccccc4)cnc13)CCCC2	2	-12	0	-3
Cc1nnc(C)n1/N=C/c1c(O)ccc2ccccc12	-7	9	-1	2
NS(=O)(=O)c1cc(C(=O)O)cc(N2CCCC2)c1Oc1ccccc1	6	-2	-1	1
CN(C)C(=O)C[C@H]1C=C[C@H](NC(=O)C2CCOCC2)[C@H](CO)O1	·	·	0	·
Oc1ccc(C=NNc2nc3ccccc3s2)c(O)c1	7	0	-2	117*
CCOc1ccc(NC(=O)COC(=O)c2cc([N+](=O)[O-])ccc2N2CCOCC2)cc1	·	12	0	·
Cc1ccccc1NC(=O)CCC(=O)N/N=C/c1cc([N+](=O)[O-])ccc1O	-1	22	·	·
Cc1ccc(Nc2nc(N)nc(CN3CCCCCC3)n2)cc1	2	50*	·	1
Cc1nnc(NS(=O)(=O)c2ccc(N=Nc3ccc(N)nc3N)cc2)s1	-5	57*	-1	-4
COc1ccc2c3c([nH]c2c1)[C@H](CO)N(C(=O)c1ccc(F)cc1)CC31CN(C)C1	·	·	-2	·
COc1ccc2c3c(n(C)c2c1)[C@H](CO)N(C(=O)NC1CCCC1)CC31CCN(C(C)=O)CC1	·	·	2	·
O=C(NCCCn1ccnc1)Nc1ccc(Cl)c(Cl)c1	0	65*	·	-5
Oc1ccc(/C=N/NC(=S)Nc2cccnc2)c(O)c1O	4	64*	0	-9
COc1cc(-c2nccc3cc4c(cc23)OCO4)cc(OC)c1OC	-7	-2	9.2*	-3
CCOC(=O)/C(=N\Nc1ncnc2ccccc12)c1ccc(OC)cc1	-4	14	-1	18
CCOC(=O)c1cnc(-c2cccc(OC)c2)[nH]c1=O	2	0	·	5
COc1cc(/C=C/C(=O)c2ccc3c(c2)OCO3)cc(Cl)c1O	0	6	9.7*	·
C[C@H](CO)N1C[C@H](C)[C@H](CN(C)S(=O)(=O)c2ccc(F)cc2)OCCCC[C@H](C)Oc2ccc(NS(C)(=O)=O)cc2C1=O	1	-7	1	105*
CO[C@H]1CN(C)C(=O)c2ccc(NC(C)=O)cc2OC[C@H](C)N(C(=O)CN2CCOCC2)C[C@H]1C	-3	-9	0	-2
C[C@H]1CN([C@@H](C)CO)C(=O)c2cc(NS(=O)(=O)c3cccs3)ccc2O[C@H]1CN(C)Cc1ccc(C(=O)O)cc1	-2	-6	-4	·

Screens deposited in PubChem by Broad Institute.
